Data published in PubChem BioAssay AID504848 (National Center for Advancing Translational Sciences (NCATS), 2011).
Among all 2,300 compounds or so, about 1,400 (61%) were called active. Inconclusive results (about 29%) are left out. Calls come from the whole dose curve; as a rule, active = well fitted inhibition curve with a large enough effect; inconclusive = small, poorly fitted or top-dose-only effect, or effect the other way; inactive = no such curve, though single readings can be large or run the other way. The set was probably picked from earlier hits. The list shows a part of the results.

Experiment: Confirmation screen for delayed death inhibitors of the malarial parasite plastid, 96 hour incubation; note: nearly all actives have a fitted effect of over 60% in size
Conditions: P. falciparum luciferase growth in erythrocytes; series mostly up to 28.7 µM
How it was run: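 Two-generation (96 h, 37 C) exposure of P. falciparum carrying an integrated firefly luciferase reporter in erythrocytes, 0.1% parasitemia and 2% hematocrit final, Albumax-supplemented RPMI. Luminescence decrease measures growth inhibition.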
Potency is the fitted concentration of half-maximal effect.

Row | Structure (SMILES) | Potency
1 | Cc1cccc(CSc2cccc3cccnc23)c1 | 12.6 µM (active)
2 | CC(C)(C)Sc1ccc([N+](=O)[O-])cc1C(=O)Nc1ccncc1 | 2.51 µM (active)
3 | COc1ccc(N(CC(=O)N/N=C/c2cccnc2)S(=O)(=O)c2ccccc2)c(OC)c1 | 6.31 µM (active)
4 | N#CC1=C(N)Oc2n[nH]c(-c3cccnc3)c2C1c1ccc([N+](=O)[O-])o1 (configuration not stated) | 15.8 µM (active)
5 | CCc1ccc(OCCNC(=O)c2ccccc2SCc2ccccc2)cc1 | 12.6 µM (active)
6 | COc1ccc2[nH]c3c(NCCN(C(C)C)C(C)C)ncnc3c2c1 | 3.98 µM (active)
7 | COC(=O)CCC(=O)OC1(C)C(=O)C=C2C=C(C3CC3)N(CCCOC(C)C)C=C2C1=O (configuration not stated) | 1.12 µM (active)
8 | Cc1ccc(-c2nnc(N3CCOCC3)c3ccccc23)cc1S(=O)(=O)NCC1CCCO1 (configuration not stated) | 2.51 µM (active)
9 | O=C(Nc1cccc(Br)c1)c1ccc2snnc2c1 | inactive
10 | CCCCCCn1c(=O)[nH]c2nc3cc(N)ccc3nc2c1=O | 14.1 µM (active)
11 | COc1ccccc1-c1coc2cc(OC(=O)N3CCOCC3)ccc2c1=O | inactive
12 | Cc1ccc(-c2nnc(SCC(=O)N/N=C/c3cccs3)n2-c2ccc(C)cc2)cc1 | 10 µM (active)
13 | Cc1ccc(S(=O)(=O)N2CCN(C(=O)CCc3c[nH]c4ccccc34)CC2)c(C)c1 | 14.1 µM (active)
14 | CC1(C)Cc2c(ccc3ccccc23)C(c2cc3ccccc3oc2=O)=N1 | 4.47 µM (active)
15 | COc1cc([N+](=O)[O-])ccc1NC(=O)Nc1cccnc1 | 10 µM (active)
16 | CCOC(=O)C1(Cc2cccc(Cl)c2)CCCN(C(=O)C(C)(C)C)C1 (configuration not stated) | 15.8 µM (active)
17 | COc1ccc(N2C(=O)C3C(C2=O)C(C(=O)c2ccc(Cl)cc2)N2CCCC32)cc1 (configuration not stated) | inactive
18 | O=C(Cc1cn2ccsc2n1)Nc1nc2c(s1)CCCC2 | inactive
19 | CN1C[C@@H]2C[C@H]1CN2c1cc2c(cc1F)c(=O)c(C(=O)O)cn2C1CC1 | 2 µM (active)

Row | Structure (SMILES) | Potency
20 | CC1CCCC(NC(=O)c2cc(-c3ccncc3)nc3ccccc23)C1C (configuration not stated) | 11.2 µM (active)
21 | O=C(C[C@@H]1C/C=C\CC[C@@H](Cc2ccc(F)cc2)C(=O)OC[C@@H]2CCCN2C1=O)NCCO | 10 µM (active)
22 | CC(=O)/C=C/c1ccccc1Oc1c(F)c(F)nc(F)c1F | 3.16 µM (active)
23 | O=c1cc(CSc2nc(NCc3ccccc3)c3ccccc3n2)nc2ccc(Cl)cn12 | 3.55 µM (active)
24 | OC(c1cc(C(F)(F)F)nc2c(Cl)cc(Cl)cc12)C1CCCCN1 (configuration not stated) | 0.0224 µM (active)
25 | Nc1nc(SCC(=O)NCC2CCCO2)[nH]c(=O)c1NC(=O)c1ccc(F)c(F)c1 (configuration not stated) | 7.94 µM (active)
26 | CCOc1ccc2c(c1)C(c1ccccc1)=NNC(c1ccccc1)=N2 | 10 µM (active)
27 | O=c1[nH]c(C(F)(F)F)nc2ccc3ccccc3c12 | inactive
28 | O=C(c1cccs1)N1CCCN(c2ncnc3scc(-c4ccccc4)c23)CC1 | 12.6 µM (active)
29 | CCOc1ccccc1CN1CCN(Cc2ccc3cccc(OC)c3n2)CC1CCO (configuration not stated) | 12.6 µM (active)
30 | O=C(CNC(=O)c1ccco1)OCC(=O)c1ccccc1 | inactive
31 | NC(=S)Nn1c(-c2ccccc2)nc2ccccc2c1=O | inactive
32 | CCCCn1c(C2CCCCC2)nc2cc3[nH]c(=O)c(C(C)C)nc3cc21 | 11.2 µM (active)
33 | COc1ccc(C2c3c(ncn(CCCN4CCOCC4)c3=N)Oc3ccc4ccccc4c32)cc1OC (configuration not stated) | 2.24 µM (active)
34 | COc1ccc(CN2CCC(Oc3ccc(C(=O)NCc4ccccn4)cc3)CC2)c(F)c1 | 12.6 µM (active)
35 | Cc1ccc(CN(Cc2ccccn2)C(=O)Nc2ccc(C)c(C)c2)cc1 | 15.8 µM (active)
36 | O=c1c(Cl)c(Cl)cnn1Cc1nnc(-c2ccc(Cl)cc2)o1 | 12.6 µM (active)
37 | COc1ccc(NS(=O)(=O)c2ccc(N3CCOCC3)c(NC(=O)c3ccc(OC)cc3)c2)cc1 | 11.2 µM (active)
38 | C/C(=C\C(=O)c1ccncc1)Nc1ccccc1O | 15.8 µM (active)

Row | Structure (SMILES) | Potency
39 | Clc1ccc(-c2c[n+](Cc3ccc(Br)cc3)c3n2CCCCC3)cc1 | 0.0251 µM (active)
40 | O=[N+]([O-])c1cccc(/C=C/c2nc[nH]c2[N+](=O)[O-])c1 | 3.98 µM (active)
41 | CCC(=O)N1CCN(c2ccc(NC(=O)c3ccc([N+](=O)[O-])o3)cc2Cl)CC1 | 7.94 µM (active)
42 | CCOc1ccc(S(=O)(=O)N2CCN(C(=O)CCOc3ccccc3C)CC2)cc1 | 11.2 µM (active)
43 | COc1ccc(C(=O)/C(=C\c2ccco2)N2C=CC=CC2=C(C#N)C#N)cc1 | 15.8 µM (active)
44 | O=C(c1ccc2c(=O)n3c(nc2c1)CCCCC3)N1CCN(c2ccc([N+](=O)[O-])cc2)CC1 | 6.31 µM (active)
45 | Nc1nonc1-n1nnc(C(=O)N/N=C/c2ccc(Cl)cc2)c1-c1ccc2c(c1)OCO2 | 0.0316 µM (active)
46 | O=C(CCN1C(=O)/C(=C/c2ccccc2)SC1=S)N[C@@H](CO)Cc1ccccc1 | 12.6 µM (active)
47 | COc1ccc(C(=O)NC2CCCc3c2cnn3-c2cccc(C)c2C)o1 (configuration not stated) | 12.6 µM (active)
48 | CC1(C)COC(/C=C/c2cccc([N+](=O)[O-])c2)=N1 | 8.91 µM (active)
49 | Cc1cc(C)c2[nH]c(C(=O)N3CCC(n4nccc4NC(=O)C4CC4)CC3)c(C)c2c1 | 7.94 µM (active)
50 | C=C1c2c(Cl)ccc(O)c2C(O)=C2C(=O)[C@@]3(O)C(O)=C(C(N)=O)C(=O)[C@@H](N(C)C)[C@@H]3[C@@H](O)[C@H]12 | 2 µM (active)
51 | Cc1ccc(-c2nn(C(C)(C)C)c3ncnc(N)c23)cc1 | 5.01 µM (active)
52 | COc1ccccc1OCC(=O)Nc1ccc(S(=O)(=O)N2CCCCCC2)cc1 | 12.6 µM (active)
53 | COC(=O)Nc1ccc2c(c1)N(C(=O)CCCl)c1ccccc1S2 | 12.6 µM (active)
54 | C#CCOCCOCCOCCNc1nc(N2CCN(C(=O)Cn3cc(CCCCN)nn3)CC2)nc(N2CCN(C(=O)[C@H](C)n3cc(CCCN=C(N)N)nn3)CC2)n1 | 1 µM (active)
55 | C=CCn1cccc(/C=C/C(=O)c2ccc(C(C)(C)C)cc2)c1=S | 0.794 µM (active)
56 | CC(C)(C)c1cc(NC(=O)CCl)n(-c2ccccc2)n1 | 8.91 µM (active)
57 | COc1ccc(C(C)(C)C)cc1NC(=O)c1[nH]c(C)c(C(C)=O)c1C | 4.47 µM (active)
